# In PubChem BioAssay AID1117280 (The Scripps Research Institute Molecular Screening Center, 2014):
# Fewer than 10 of roughly 1,100 compounds were called active. A selection follows. A number with no mark means an inactive call.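 Rule for the calls: active = mean activation above a set limit taken from the earlier primary screen (cut at about 11% in these data); inactive = the rest.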
# Target: Transthyretin (Homo sapiens) (UniProt P02766)
# Assay: compounds raising TTR promoter-driven luciferase – cell-based, luminescence, SH-SY5Y, triplicate, confirmation (AID 1117280);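 note: 0% = DMSO-treated cells and 100% = recombinant Lucia luciferase without cells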
# Conditions: SHSY5Y TTR promoter Gaussia luciferase, at 16.7 µM, hits give high values, 100% = purified Lucia enzyme wells, no cells
row,SMILES,activation
1,COc1cc(N2C(=O)CC3(CCCC3)CC2=O)cc(OC)c1OC,0.03%
2,CSCCC(NC(N)=O)C(=O)N(C)CC(=O)Nc1ccc(C)cc1 (stereo unspecified),-0.85%
3,Cc1cccc(C)c1NC(=O)CN1C(=O)C(C)Oc2ccccc21 (stereo unspecified),-0.02%
4,O=C(CCC(=O)c1cccs1)NCc1ccccc1,-0.16%
5,C[C@H](NC(=O)C1CCN(S(=O)(=O)c2ccccc2)CC1)C(=O)NCc1ccccc1,-0.18%
6,O=C(NNC(=O)c1cc(S(=O)(=O)N2CCCCC2)ccc1Cl)c1ccccc1O,0.18%
7,Cc1cccc(N2C(=O)CC(SC(N)=Nc3ccccc3)C2=O)c1 (stereo unspecified),-0.45%
8,O=C(Nc1ccccc1C(=O)N1CCCCCC1)c1ccccc1Cl,0.38%
9,C(=N\n1cnnc1)/c1cccnc1,0.91%
10,Cc1c(NS(=O)(=O)c2ccc(NC3CCCC3)c([N+](=O)[O-])c2)c(=O)n(-c2ccccc2)n1C,-1.51%
11,CCCCc1cc(=O)oc2cc(C)cc(OCc3nn[nH]n3)c12,0.29%
12,O=C(O)Cn1c(Cc2ccccc2)nc2ccccc21,-0.81%
13,O=C(NC(=O)c1ccccc1N1CCCCC1)Nc1ccc(Br)cc1,0.23%
14,CCOC(=O)c1c(-c2ccccc2)oc2ccc(OCC(N)=O)cc12,-0.6%
15,CC(C)NC(=O)c1ccc(Sc2ccccc2)c([N+](=O)[O-])c1,-0.62%
16,COc1ccc(S(=O)(=O)NCC(=O)NCc2cc(=O)n(C)c(=O)n2C)cc1F,-0.18%
17,C=C1C(C(C)C)N(C)C2=NC(c3ccccc3)CC(=O)N12 (stereo unspecified),0.07%
18,N=c1ccn(CC(=O)NC(N)=O)c2ccccc12,11.7% (active)
19,Cc1cc(C)c(C#N)c(N2CCC(C(N)=O)CC2)n1,-0.71%
20,CC(C)(C)C1CCC(OC(=O)CCC(=O)Nc2ccccc2)CC1 (stereo unspecified),-1.07%
21,Cc1cc(C)c2nc3nc(C)cc(C)c3c(N)c2c1,9.48%
22,CCOc1ccc(N=C2NC(=O)S/C2=C\c2ccc(O)cc2)cc1,-2.11%
23,CCOc1ccc(NC(=O)COc2ccc(S(=O)(=O)N3CCCC3)cc2)cc1,-0.08%
24,Cn1cc(CN2CCCC(CO)C2)c(-c2ccc(Oc3ccccc3)cc2)n1 (stereo unspecified),2.56%
25,Cc1ccccc1/[N+]([O-])=C/c1ccncc1,0.64%
26,CCCCCc1ccc(-c2cn(Cc3ccc4ccccc4c3)nn2)cc1,-0.98%

row,SMILES,activation
1,COc1ccccc1N1CCN(Cc2cc(OC)c3c(c2)OCO3)CC1,1.03%
2,CCCCN(C)CCNC(=O)C1CCCN(S(=O)(=O)c2cccc3nsnc23)C1 (stereo unspecified),0.58%
3,O=C(CS(=O)(=O)c1ccccc1)Nc1ccc(S(=O)(=O)Nc2ccccn2)cc1,-0.26%
4,N#Cc1cccc(CN2CCC(=O)N(CCO)CC2)c1,0.71%
5,O=C(Nc1cccc(O)c1)c1ccc(C(=O)c2ccccc2)o1,-1.44%
6,O=C1c2cccc(OCC(=O)N3N=C(c4cccs4)CC3c3ccc(F)cc3)c2CCN1Cc1ccccc1 (stereo unspecified),-0.93%
7,CCOC(=O)c1cc(-c2ccc(Cl)s2)nc2c1c(C)nn2C,0.17%
8,Cc1ccc(CN2CCCOCCS2(=O)=O)cc1,0.01%
9,COc1cccc(-c2cnc(C(O)c3ccccc3OC)[nH]2)c1 (stereo unspecified),-0.09%
10,C/C(CC(=O)Nc1ccc(N(C)C)cc1)=N\NC(=O)c1ccccc1F,0.83%
11,O=C(NCCCNC(=O)c1ccccc1Cl)c1cnccn1,-0.49%
12,O=S(=O)(NCc1ccccc1Br)c1ccccc1Br,-0.25%
13,Cc1c(C#N)c(NC(=O)c2ccccc2)n(Cc2ccccc2)c1C,0.46%
14,CCOc1ccccc1NC(=O)COc1ccc(S(=O)(=O)N2CCCC2)cc1,1.24%
15,O=S(=O)(NCCCN1CCOCC1)c1ccc(F)c(Cl)c1,1.67%
16,O=C(NNC1=NCCC1)c1cccc(S(=O)(=O)N2CCCCC2)c1,0%
17,O=C(O)C1OC(C(=O)O)C2C1C(F)(F)C2(F)F (stereo unspecified),0.77%
18,COc1ccc(-c2oc3ncn(Cc4ccco4)c(=N)c3c2-c2ccc(OC)cc2)cc1,-0.27%
19,COc1ccc(C2c3ccc(O)cc3Oc3ncn(CCCO)c(=N)c32)cc1OC (stereo unspecified),-0.83%
20,COC(=O)c1cnn2c(C(F)(F)F)cc(-c3ccco3)nc12,-0.89%
21,Nc1nc(SCC(=O)Nc2ccc(Cl)c([N+](=O)[O-])c2)n[nH]1,0.36%
22,Brc1ccc(/C=N/N2CCN(C3c4ccccc4-c4ccccc43)CC2)s1,-0.21%
23,COc1cc(C(C)=O)ccc1OC(C)C(=O)Nc1ccc(S(=O)(=O)N2CCCC2)cc1 (stereo unspecified),0.49%
24,CCCCOCCCNC(=O)C[C@H]1C[C@@]2(C(=O)OC)C(=C[C@H](C(C)(C)C)O[C@@H]2C)N(CCc2ccc(OC)c(OC)c2)C1=O,-0.4%
25,Cc1nc(-c2ccc(Cl)cc2)sc1C(=O)NN,1.27%
